In PubChem BioAssay (NCI):
The panel holds about 79,000 compounds, 15% with a hit somewhere; the sample as a whole holds those more often. The source made the active and inactive calls. No stated cut-off is given here; in the data, active means growth inhibition above about 70%; inactive means the rest.

Assay: NCI Yeast Anticancer Drug Screen. Data for the mlh1 rad18 strain (AID 175)
Settings: S. cerevisiae mlh1 rad18 strain growth inhibition; at 5.0 µM (retest, dose inferred, filed as 0.5); active compounds read high
How it was run: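 Test agents were incubated with a yeast strain of defined genotype (DNA damage repair defect). Inhibition of growth was derived by comparison with vehicle-exposed cultures.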

| SMILES | growth inhibition |
| --- | --- |
| Clc1cc2n[nH]nc2c(Cl)c1Cl | 6% (inactive) |
| NSc1ccc(N)s1 | -1% (inactive) |
| O=C1C2=C(CCCC2)C(=O)C(Cl)C1Cl (stereo not drawn) | 62% (inactive) |
| O=C(COc1ccc2ccccc2c1)NC1c2ccccc2Oc2ccccc21 | 82% (active) |
| COc1ccc(-c2cc(-c3ccco3)c(C#N)c(=S)n2C2OC(CO)C(O)C(O)C2O)cc1 (stereo not drawn) | 10% (inactive) |
| Clc1cccc(Cl)c1C(Nc1nncs1)Nc1nncs1 | 0% (inactive) |
| COC([C@@H](OC(=O)c1ccccc1)[C@H](OC(=O)c1ccccc1)C(O)COC(=O)c1ccccc1)n1cc(C)c(=O)[nH]c1=O (stereo partly drawn) | -3% (inactive) |
| C1=C(c2c(-c3ccccc3)[nH]c3ccccc23)Cc2ccccc21 | 3% (inactive) |
| CC12C(=O)OC(=O)C1C1c3ccccc3C2c2ccccc21 (stereo not drawn) | 76% (active) |
| O=C(N/C(=C\c1ccc(/C=C(\NC(=O)c2ccccc2)c2nc3ccccc3s2)cc1)c1nc2ccccc2s1)c1ccccc1 | 28% (inactive) |
| COS(=O)c1cc(Cl)cc(Cl)c1OC(=O)CSSCC(=O)Oc1c(Cl)cc(Cl)cc1S(=O)OC (stereo not drawn) | 84% (active) |
| COc1cc2c3c(c4ccc(OC)c(OC)c4c2cc1OC)CN1CCC[C@@H]1C3 | -29% (inactive) |
| N#CSC#CCCC#CSC#N | 47% (inactive) |
| Nc1nc(-c2ccc(Cl)cc2)c(N=Nc2ccc(Br)cc2)s1 | 11% (inactive) |
| CC(=O)C(C(C)=O)C1C=CC=CC=C1 | -139% (inactive) |
| CCCCN(C(=O)c1ccccc1)C1CCC(=O)c2[nH]c3ccccc3c21 (stereo not drawn) | 2% (inactive) |
| S=C(Nc1ccc(Cl)c(Cl)c1)N1c2ccccc2-n2cccc2C1c1cccnc1 (stereo not drawn) | 45% (inactive) |
| O=C1CCC(Cc2ccc(C(F)(F)F)cc2)C(=O)N1 (stereo not drawn) | -4% (inactive) |
| Oc1cc(O)c2c(c1)OC(c1ccc(O)c(O)c1)C(OC1(c3cc(O)c(O)c(O)c3)Oc3cc(O)cc(O)c3C(O)C1O)C2 (stereo not drawn) | -5% (inactive) |
| Cc1cccc(N=Nc2ccc(O)cc2)c1 | -154% (inactive) |

| SMILES | growth inhibition |
| --- | --- |
| Cc1c2c(c(C)c3c4c(oc13)CCCC4)C=NCC2 | -5% (inactive) |
| CCOC(=O)C(=CCC1NCCc2c1[nH]c1ccccc21)C(=O)OCC (stereo not drawn) | 41% (inactive) |
| CCOC(=O)C1=C(c2ccccc2)SC(c2ccccc2)N(C(C)C)C1=O (stereo not drawn) | 9% (inactive) |
| CN(C)CCCNc1cc(/C=C/c2ccc([N+](=O)[O-])cc2)nc2ccccc12 | -3% (inactive) |
| CC(CN(C)C)C(=O)c1cn(C)c2ccccc12 (stereo not drawn) | -2% (inactive) |
| Nc1ccccc1/C=C/c1c[nH]c2ccccc12 | 9% (inactive) |
| Cc1c(CNc2ccc(Cl)c(Cl)c2Cl)cnc2nc(N)nc(N)c12 | 30% (inactive) |
| O=C(c1cccs1)N(C(=S)N1CCN(c2ccccn2)CC1)c1ccccc1 | -3% (inactive) |
| COc1ccccc1/C=C1\NC(=S)N(/C=C2\C(=O)Oc3ccccc3C2=O)C1=O | 9% (inactive) |
| Cc1cc(O)c(C)c(C)c1N=Nc1ccccc1 | -124% (inactive) |
| O=S1CCS(=O)C1c1ccccc1 (stereo not drawn) | 2% (inactive) |
| Cc1ccc2nc(-c3ccc(N)cc3)sc2c1 | -1% (inactive) |
| CC1OC(OC2C(Oc3c(-c4ccc(O)c(O)c4O)oc4cc(O)ccc4c3=O)OC(CO)C(O)C2O)C(O)C(O)C1O (stereo not drawn) | -5% (inactive) |
| O=C(OCc1ccccc1CN1CCOCC1)c1cccc(Br)c1 | 21% (inactive) |
| C=CCOCC(C)OC(=O)C(C)C (stereo not drawn) | -140% (inactive) |
| CC(C)(C)OC(=O)N[C@H]1CC2(C=C(Cl)C(=O)C(Cl)=C2)OC1=O | 43% (inactive) |
| CC(Nc1ccc(Cl)c(Cl)c1)c1ccncc1 (stereo not drawn) | -1% (inactive) |
| COc1ccccc1/C=C(\NC(=O)c1ccccc1)c1nc2ccccc2[nH]1 | 21% (inactive) |
| CCCCCCC(O)(CCCCCC)CCCCCC | 1% (inactive) |

Same assay, conditions: S. cerevisiae mlh1 rad18 strain growth inhibition; at 50.0 µM (retest, dose inferred, filed as 5.0); active compounds read high

| SMILES | growth inhibition |
| --- | --- |
| Clc1cc2n[nH]nc2c(Cl)c1Cl | 94% (active) |
| NSc1ccc(N)s1 | 12% (inactive) |
| O=C1C2=C(CCCC2)C(=O)C(Cl)C1Cl (stereo not drawn) | 99% (active) |
| O=C(COc1ccc2ccccc2c1)NC1c2ccccc2Oc2ccccc21 | 96% (active) |
| COc1ccc(-c2cc(-c3ccco3)c(C#N)c(=S)n2C2OC(CO)C(O)C(O)C2O)cc1 (stereo not drawn) | 20% (inactive) |
| Clc1cccc(Cl)c1C(Nc1nncs1)Nc1nncs1 | 94% (active) |
| COC([C@@H](OC(=O)c1ccccc1)[C@H](OC(=O)c1ccccc1)C(O)COC(=O)c1ccccc1)n1cc(C)c(=O)[nH]c1=O (stereo partly drawn) | 69% (inactive) |
| C1=C(c2c(-c3ccccc3)[nH]c3ccccc23)Cc2ccccc21 | 93% (active) |
| CC12C(=O)OC(=O)C1C1c3ccccc3C2c2ccccc21 (stereo not drawn) | 99% (active) |
| O=C(N/C(=C\c1ccc(/C=C(\NC(=O)c2ccccc2)c2nc3ccccc3s2)cc1)c1nc2ccccc2s1)c1ccccc1 | 28% (inactive) |
| COS(=O)c1cc(Cl)cc(Cl)c1OC(=O)CSSCC(=O)Oc1c(Cl)cc(Cl)cc1S(=O)OC (stereo not drawn) | 99% (active) |
| COc1cc2c3c(c4ccc(OC)c(OC)c4c2cc1OC)CN1CCC[C@@H]1C3 | 93% (active) |
| N#CSC#CCCC#CSC#N | 46% (inactive) |
| Nc1nc(-c2ccc(Cl)cc2)c(N=Nc2ccc(Br)cc2)s1 | 97% (active) |
| CC(=O)C(C(C)=O)C1C=CC=CC=C1 | 92% (active) |
| CCCCN(C(=O)c1ccccc1)C1CCC(=O)c2[nH]c3ccccc3c21 (stereo not drawn) | -15% (inactive) |
| S=C(Nc1ccc(Cl)c(Cl)c1)N1c2ccccc2-n2cccc2C1c1cccnc1 (stereo not drawn) | 100% (active) |
| O=C1CCC(Cc2ccc(C(F)(F)F)cc2)C(=O)N1 (stereo not drawn) | 3% (inactive) |
| Oc1cc(O)c2c(c1)OC(c1ccc(O)c(O)c1)C(OC1(c3cc(O)c(O)c(O)c3)Oc3cc(O)cc(O)c3C(O)C1O)C2 (stereo not drawn) | 12% (inactive) |
| Cc1cccc(N=Nc2ccc(O)cc2)c1 | 98% (active) |

| SMILES | growth inhibition |
| --- | --- |
| Cc1c2c(c(C)c3c4c(oc13)CCCC4)C=NCC2 | 45% (inactive) |
| CCOC(=O)C(=CCC1NCCc2c1[nH]c1ccccc21)C(=O)OCC (stereo not drawn) | 97% (active) |
| CCOC(=O)C1=C(c2ccccc2)SC(c2ccccc2)N(C(C)C)C1=O (stereo not drawn) | 76% (active) |
| CN(C)CCCNc1cc(/C=C/c2ccc([N+](=O)[O-])cc2)nc2ccccc12 | 56% (inactive) |
| CC(CN(C)C)C(=O)c1cn(C)c2ccccc12 (stereo not drawn) | 1% (inactive) |
| Nc1ccccc1/C=C/c1c[nH]c2ccccc12 | 98% (active) |
| Cc1c(CNc2ccc(Cl)c(Cl)c2Cl)cnc2nc(N)nc(N)c12 | 56% (inactive) |
| O=C(c1cccs1)N(C(=S)N1CCN(c2ccccn2)CC1)c1ccccc1 | 14% (inactive) |
| COc1ccccc1/C=C1\NC(=S)N(/C=C2\C(=O)Oc3ccccc3C2=O)C1=O | 50% (inactive) |
| Cc1cc(O)c(C)c(C)c1N=Nc1ccccc1 | -119% (inactive) |
| O=S1CCS(=O)C1c1ccccc1 (stereo not drawn) | 39% (inactive) |
| Cc1ccc2nc(-c3ccc(N)cc3)sc2c1 | 19% (inactive) |
| CC1OC(OC2C(Oc3c(-c4ccc(O)c(O)c4O)oc4cc(O)ccc4c3=O)OC(CO)C(O)C2O)C(O)C(O)C1O (stereo not drawn) | -6% (inactive) |
| O=C(OCc1ccccc1CN1CCOCC1)c1cccc(Br)c1 | 40% (inactive) |
| C=CCOCC(C)OC(=O)C(C)C (stereo not drawn) | -117% (inactive) |
| CC(C)(C)OC(=O)N[C@H]1CC2(C=C(Cl)C(=O)C(Cl)=C2)OC1=O | 92% (active) |
| CC(Nc1ccc(Cl)c(Cl)c1)c1ccncc1 (stereo not drawn) | 98% (active) |
| COc1ccccc1/C=C(\NC(=O)c1ccccc1)c1nc2ccccc2[nH]1 | 96% (active) |
| CCCCCCC(O)(CCCCCC)CCCCCC | -31% (inactive) |
